KB-V1 cytotox: qHTS assay for MDR1-selective chemotherapeutics: Primary screen using the drug-selected MDR subline cells KB-V1; Potency, µM (top dose mostly 46.1 µM), actives largely listed as cytotoxic; KB-V1 MDR cells viability, CellTiter-Glo, 72 h; 3.4% of 400,000 active; also: potency is read from the fitted curve at half-maximal effect; % is scaled to controls: 0 for no effect and ±100 for the full control effect; nearly all actives have a fitted effect of over 60% in size
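Following 72 h at 37 degrees C with compound, KB-V1 cell viability was read by CellTiter-Glo luminescence, medium being phenol-red-free DMEM plus 10% FBS; concentration-response parameters came from normalized, curve-fitted qHTS data.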
KCNH2 3.1 inh: qHTS for Inhibitors of KCHN2 3.1: Mutant qHTS; 0.95% of 340,000 active; Potassium voltage-gated channel subfamily H member 2, brain isoform KCNH2 3.1 (human); U2OS KCNH2 3.1, thallium flux FluxOr; active compounds read low; activity change, % (tested at about 1.8 µM); AID 720553, 2013;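 active = maximum activity change below -70%; inconclusive = maximum activity change from -70% to -50%; inactive = maximum activity change above -50%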;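 also: thallium influx rate constant from kinetic fluorescence after stimulation buffer; % is scaled to controls: 0 for no effect and ±100 for the full control effect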
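Thallium flux read-out: FluxOr dye with Red40 quencher in HBSS/HEPES, 45 min at RT. Rate constants from kinetic reads were normalized to positive and negative DMSO controls. Cells: U2OS virally expressing the 3.1 isoform.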
KB-3-1 cytotox: qHTS assay for MDR1-selective chemotherapeutics: Primary screen using the parental adenocarcinoma cell KB-3-1; KB-3-1 viability, CellTiter-Glo ATP luminescence, 72 h; Potency, µM (top dose mostly 46.1 µM), actives largely listed as cytotoxic; 1.4% of 400,000 active; also: potency is read from the fitted curve at half-maximal effect; % is scaled to controls: 0 for no effect and ±100 for the full control effect; nearly all actives have a fitted effect of over 60% in size
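Multi-concentration cytotoxicity screen in KB-3-1 cells grown in DMEM lacking phenol red with 10% FBS. After 72 h at 37 °C with compound, ATP-dependent luminescence was recorded.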
KCNH2 WT inh: qHTS for Inhibitors of KCHN2 3.1: Wildtype qHTS. U2OS, BacMam KCNH2, thallium flux FluxOr; active compounds read low. activity change, % at 1.84 µM. 0.37% of 340,000 active. AID 720551, 2013;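 active = maximum activity change below -70%; inconclusive = maximum activity change between -70% and -50%; inactive = maximum activity change above -50%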; also: % is scaled to controls: 0 for no effect and ±100 for the full control effect
Target sequence (Q12809 whole entry, looked up): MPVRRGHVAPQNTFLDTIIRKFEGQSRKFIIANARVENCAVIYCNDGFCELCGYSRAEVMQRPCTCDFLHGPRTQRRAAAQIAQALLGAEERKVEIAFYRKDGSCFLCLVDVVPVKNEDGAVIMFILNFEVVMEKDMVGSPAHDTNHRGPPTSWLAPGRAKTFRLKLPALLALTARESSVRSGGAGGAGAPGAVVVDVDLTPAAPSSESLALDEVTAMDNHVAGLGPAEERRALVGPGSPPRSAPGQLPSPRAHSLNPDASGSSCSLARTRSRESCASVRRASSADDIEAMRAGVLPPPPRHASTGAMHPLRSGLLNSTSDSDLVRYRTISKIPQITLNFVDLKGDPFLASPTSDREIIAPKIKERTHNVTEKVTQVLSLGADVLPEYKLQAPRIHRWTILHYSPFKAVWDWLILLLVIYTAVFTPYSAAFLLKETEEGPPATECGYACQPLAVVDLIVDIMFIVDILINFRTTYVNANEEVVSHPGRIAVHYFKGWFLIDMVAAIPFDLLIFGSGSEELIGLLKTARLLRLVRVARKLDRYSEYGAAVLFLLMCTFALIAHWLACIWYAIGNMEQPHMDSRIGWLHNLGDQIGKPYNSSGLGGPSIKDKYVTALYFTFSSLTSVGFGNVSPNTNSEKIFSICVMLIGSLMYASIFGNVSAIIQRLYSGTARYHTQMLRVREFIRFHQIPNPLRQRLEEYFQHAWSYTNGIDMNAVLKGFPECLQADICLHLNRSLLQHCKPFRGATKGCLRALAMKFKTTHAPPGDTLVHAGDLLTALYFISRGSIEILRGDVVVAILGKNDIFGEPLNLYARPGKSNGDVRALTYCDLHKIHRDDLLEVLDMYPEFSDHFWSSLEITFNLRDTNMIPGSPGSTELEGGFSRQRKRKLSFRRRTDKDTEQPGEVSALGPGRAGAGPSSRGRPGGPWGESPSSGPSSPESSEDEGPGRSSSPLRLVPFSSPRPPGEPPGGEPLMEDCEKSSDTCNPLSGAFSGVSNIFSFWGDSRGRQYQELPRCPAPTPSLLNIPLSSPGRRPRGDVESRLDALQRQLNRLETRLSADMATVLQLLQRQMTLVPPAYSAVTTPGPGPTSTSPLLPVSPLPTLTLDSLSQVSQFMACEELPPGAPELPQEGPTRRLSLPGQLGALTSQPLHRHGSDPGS
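U2OS cells transduced with wild-type KCNH2 virus are loaded with FluxOr dye for 45 min, and thallium flux is measured in kinetic reads before and after stimulation buffer. Rate constants are normalized to DMSO controls.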
SW480 rerep: A quantitative high throughput screen for small molecules that induce DNA re-replication in SW480 colon adenocarcinoma cells; SW480 DNA re-replication, Hoechst DNA content imaging, 48 h; Potency, µM (titrated, usually from 46.1 µM), for the others: top-dose re-replication activation, hits mostly activators; 1.8% of 340,000 active; also: potency is read from the fitted curve at half-maximal effect; % of control where 0% means no effect; nearly all actives have a fitted effect of over 55% in size
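DNA re-replication was detected as more nuclei of elevated Hoechst intensity after 48 hr exposure to compound (23 nL pinned per well of 250 cells).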
MCF10A rerep: A quantitative high throughput screen for small molecules that induce DNA re-replication in MCF 10a normal breast cells | MCF 10A DNA re-replication, Hoechst nuclear intensity, 48 h | Potency, µM (series often up to 46.1 µM), for inactives: at the highest dose activity, positive = re-replication, actives largely listed as activators | 2.9% of 350,000 active | AID 624296, 2012; also: potency is read from the fitted curve at half-maximal effect; % of control where 0% means no effect; nearly all actives have a fitted effect of over 50% in size
Active calls of the source: *; i = inactive; ? = inconclusive; / = no result shown. In the library only some 7.6% were active in any assay of this set; here they are far more common. Unless noted, calls follow the shape of the dose curve; as a rule, active = well fitted curve in the direction sought with a large enough effect; inconclusive = small, poorly fitted or top-dose-only effect, or another doubt; inactive = no such curve, though single readings can be large; an effect the other way counts as inactive or inconclusive.

SMILES	KB-V1 cytotox	KCNH2 3.1 inh	KB-3-1 cytotox	KCNH2 WT inh	SW480 rerep	MCF10A rerep
CC(C)(C)c1ccc(S(=O)(=O)/N=C2\C=C(NS(=O)(=O)c3ccccc3)C(=O)c3ccccc32)cc1	i	-9.0	i	-2.6	?	-17.1%
COc1cccc(C2CC(c3cccc(NS(C)(=O)=O)c3)=NN2C(=O)c2ccccc2)c1OC (stereo unspecified)	13µM*	-3.0	i	-8.0	?	12.8%
O=C(CN1CCSCC1)N/N=C/c1ccc(F)c(F)c1	i	-1.1	i	-16.9	-0.3%	-7.6%
COc1ccc(CN2CCN(CC(=O)Nc3ccccc3C(=O)NC3CC3)CC2)cc1F	i	-104.1*	i	-93.1*	-5.6%	-8.8%
O=C(O)CCC(=O)Nc1ccc(-n2ccc(C(F)(F)F)n2)cc1	i	15.3	i	3.4	-9.3%	2.0%
Cc1ccc2[nH]c(=O)c(CN(CC3CCCO3)C(=S)Nc3ccccc3)cc2c1 (stereo unspecified)	4.11µM*	8.6	?	-4.1	?	?
COc1ccc(C2=C(C)C(=O)N(Cc3ccc(C(=O)NC(C)c4ccccc4)cc3)S2(=O)=O)cc1 (stereo unspecified)	i	/	i	/	/	/
CCCCC(=O)Nc1cccc(-c2csc(-c3ccccc3)n2)c1	i	/	i	-8.5	?	25.9µM*
CCNc1cc(S(=O)(=O)C(F)(F)F)ccc1N	23.1µM*	-3.4	?	1.6	0.6%	19.1%
CC[C@H](C)[C@H](NC(=O)OCc1ccccc1)C(=O)Nc1ccc(NC(C)=O)cc1	i	-16.7	i	6.7	3.2%	-18.5%
Cc1cc2[nH]cnc2c([N+](=O)[O-])c1C	i	4.3	i	-3.2	-68.8%	-37.9%
COC(=O)c1c(C)[nH]c(C(=O)C(C)OC(=O)C2CC2)c1C (stereo unspecified)	11.6µM*	-2.2	?	-3.3	2.1%	1.9%
N=c1c(C(=O)NCCN2CCOCC2)cc2c(=O)n3ccccc3nc2n1CCc1ccccc1	i	-3.9	i	-5.1	10.3µM*	?
Cc1nn(-c2ccccc2)c2c1C(O)n1c(nc3ccccc31)S2 (stereo unspecified)	18.4µM*	-22.6	i	-1.0	-3.0%	16.4µM*
CCC(C)(C)NC(=O)C(c1cccc(OC)c1OC)N(C(=O)CCC(=O)Nc1cc(C)on1)C(C)C (stereo unspecified)	i	8.8	i	-4.9	-4.8%	-6.7%
Cc1ccc(C)c(S(=O)(=O)N2CCCC2CNC(=O)C(=O)NCC2CCCO2)c1 (stereo unspecified)	i	20.8	i	-1.5	5.8µM*	27.2%
Cc1cccc(C)c1Nc1nnc(SCc2cn3cccc(C)c3n2)s1	i	-178.9*	i	/	-87.7%	8.8%
CCN(c1ccccc1)S(=O)(=O)c1ccc2c(c1)OCCO2	i	-14.3	i	-0.9	-8.1%	-1.7%
CCc1nc(Nc2ccncc2)c2oc3ccccc3c2n1	i	0.5	8.2µM*	1.0	18.4µM*	?
CCN(CC(=O)Nc1ccc2c(c1)OCCO2)S(=O)(=O)c1ccc(C)cc1	16.4µM*	-10.6	i	4.1	-4.0%	12.5%
O=C1C(=O)N(CNc2ccccn2)c2ccccc21	i	2.4	?	-9.9	11.6µM*	7.31µM*
Fc1ccc(/C=N/n2c(C3CCCCC3)n[nH]c2=S)cc1	i	-4.2	i	-2.8	-8.1%	?
COc1ccc(S(=O)(=O)N(CC(=O)NCc2cccnc2)c2ccc(F)cc2)cc1OC	/	/	/	/	-3.9%	1.0%
CC(C)(C)c1ccc(S(=O)(=O)/C=C/C#N)cc1	i	/	i	/	/	/
CSc1ncnc2c1ncn2CCCNCc1cccc2ccccc12	i	19.3	i	-25.2	/	/
SMILES	KB-V1 cytotox	KCNH2 3.1 inh	KB-3-1 cytotox	KCNH2 WT inh	SW480 rerep	MCF10A rerep
O=C(NCc1ccc(Cl)cc1)C(=O)NCC1OCCN1C(=O)c1ccc(Cl)cc1 (stereo unspecified)	?	4.8	i	1.7	-7.2%	-1.4%
CC(=O)Cc1nsc(NC(=O)c2ccc(-c3ccccc3Cl)o2)n1	?	4.8	?	-12.7	?	11.6µM*
CC(=O)Nc1cccc(C(=O)/C=C/c2ccc(F)cc2)c1	?	-7.5	i	-1.8	?	9.2µM*
COc1ccc(C2CC23N=C(c2ccccc2)OC3=O)cc1 (stereo unspecified)	i	-13.6	i	-2.7	5.4%	16.4µM*
CN1CCN(C(=O)c2ccc3c(c2)N(C)C(=O)/C(=C/c2cccc(Cl)c2)S3)CC1	i	-16.6	i	-4.2	4.4%	13µM*
CC1CCC2(CC1)NC(=O)N(CC(=O)N1CC(C)CC(C)C1)C2=O (stereo unspecified)	i	8.8	i	2.5	0.0%	-3.2%
OCCNCc1cc(Br)ccc1OCc1ccc(Cl)cc1Cl	14.6µM*	-28.7	?	6.8	?	?
CCN(CC)S(=O)(=O)c1ccc(Cl)c(NC(=O)COc2ccc(OC)cc2[N+](=O)[O-])c1	i	-10.9	i	-25.5	-3.7%	2.2%
O=C(NC(=S)NCc1ccccc1)c1cccnc1	?	25.6	i	-77.6*	-17.7%	7.2%
Cc1ccc(CNc2nc(C)nc3sc4c(c23)CCC4)cc1	8.2µM*	8.4	i	10.9	6.2%	18.4%
CCCCCCCCCCOC(=O)Cn1c(COc2cccc(C)c2)[n+](C)c2ccccc21	i	-25.5	?	-20.2	8.7%	?
Cc1ccccc1CN(c1ccc(C(=O)N2CCCC2)cc1)S(C)(=O)=O	i	13.9	i	8.1	-4.1%	?
CC(NC(=O)c1cc2c(=O)n(C)c3ccccc3c2n1C)c1ccc2c(c1)OCCO2 (stereo unspecified)	?	-27.4	i	-125.4*	-1.3%	2.0%
O=C(CCNC(=O)c1ccc([N+](=O)[O-])cc1)Nc1cccc(S(=O)(=O)N2CCCCCC2)c1	i	?	i	-18.5	-12.7%	?
Cc1ccc(S(=O)(=O)/N=C2\C=C(Nc3ccc(O)cc3)C(=O)c3ccccc32)cc1	?	-6.4	4.11µM*	17.4	6.31µM*	3.26µM*

Screens from PubChem.
